Source: PubChem BioAssay (Broad Institute)
IDE exosite inh = displaces the probe from the exo-site of human IDE | P14735 | purified IDE, FL-6b probe fluorescence polarization; hits give low values | z-score at 20 µM | hit rate 6.3% among 17,000 | AID 1259349;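 active means z-score of -3 or lower, meaning strong loss of probe binding signal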;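 further: His-tagged human IDE residues 42-1019 made in E. coli with 30 nM FL-6b probe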
* marks the source's active call; other numbers are inactive results; ! = not confirmed by another sample. The full list was thinned out, with hits kept by preference.

Screening COc1ccc(-c2ccccc2[C@H]2[C@@H](C#N)N(C(=O)C3CCCCC3)[C@H]2CO)cc1 returned IDE exosite inh 3.5.
Screening Cc1ccccc1-c1ccc(C2[C@@H]3CN(S(=O)(=O)c4ccccc4C)C[C@H]2N3)cc1 (stereo not given in full) returned IDE exosite inh -11*!.
`Cc1ccc(S(=O)(=O)N2C[C@@H]3N[C@H](C2)C3c2ccc(/C=C/c3ccccc3)cc2)cc1` (stereo not given in full) gave IDE exosite inh 4.2.
`C[C@H](CO)N1C[C@H](C)[C@@H](CN(C)C(=O)Cc2ccccc2)OCCCC[C@H](C)Oc2ccc(NS(C)(=O)=O)cc2C1=O` gave IDE exosite inh 0.25.
For O=C(NC1CCCC1)[C@@H]1[C@@H](CO)[C@@H]2Cn3c(ccc(C4=CCCCC4)c3=O)[C@H]1N2CC1CC1 the results were IDE exosite inh 0.17.
Screening O=C(C1CCC1)N1CCCCN2[C@H](C1)[C@@H](c1ccc(C#CC3(O)CCCC3)cc1)[C@@H]2CO returned IDE exosite inh -1.1.
Screening CCCN1[C@H](CO)[C@H](c2ccc(C3=CCCC3)cc2)[C@H]1CN(C(C)=O)C1CCCC1 returned IDE exosite inh 0.72.
Cc1ccc(-c2ccc([C@@H]3[C@@H](CO)N4C(=O)CN(C(=O)c5cccnc5)C[C@H]34)cc2)cc1 was read as IDE exosite inh -0.43.
O=C(C1CC1)N1CC(=O)N2[C@@H](CO)[C@@H](c3ccc(-c4ccccc4F)cc3)[C@@H]2C1 was read as IDE exosite inh -8.4*.
`N#C[C@@H]1[C@@H](c2ccc(-c3ccncc3)cc2)[C@@H](CO)N1C(=O)C1CCOCC1` gave IDE exosite inh 2.6.
COc1cccc(C#Cc2ccc([C@@H]3[C@@H](CO)N4C(=O)CN(C(=O)C5CC5)C[C@H]34)cc2)c1 was read as IDE exosite inh -1.9.
For O=C(Cc1ccccn1)N1CC(=O)N2[C@H](CO)[C@@H](c3ccc(C#CC4CC4)cc3)[C@@H]2C1 the results were IDE exosite inh 0.65.
COCC#Cc1ccc([C@H]2[C@@H](CO)N3C(=O)CN(C(=O)c4cccnc4)C[C@@H]23)cc1 was read as IDE exosite inh 3.8.
For O=C(C[C@H]1C=C[C@H](NC(=O)Nc2ccc3c(c2)OCO3)[C@@H](CO)O1)NCCCN1CCOCC1 the results were IDE exosite inh -0.18.
For N#C[C@@H]1[C@@H](c2ccc(-c3ccccc3F)cc2)[C@H](CO)N1C(=O)C1CCC1 the results were IDE exosite inh 2.1.
O=C(Nc1ccc(F)cc1)N1CC(=O)N2[C@H](CO)[C@@H](c3ccc(C#CC4CC4)cc3)[C@@H]2C1 was read as IDE exosite inh 2.9.
CCC(=O)N1CC(=O)N2[C@@H](CO)[C@@H](c3ccc(C#Cc4cccnc4)cc3)[C@@H]2C1 was read as IDE exosite inh 2.
Screening CN1c2ccc(-c3ccc(F)cc3)cc2[C@H]2[C@H](CCN2C(=O)Cc2cccnc2)[C@@H]1CO returned IDE exosite inh 1.5.
`CCNC[C@@H]1[C@@H](c2ccc(-c3ccc(F)cc3)cc2)[C@@H](CO)N1C(=O)C1CC1` gave IDE exosite inh 0.61.
For CCCC(=O)Nc1ccc2c(c1)OC[C@H](C)N(CC1CCOCC1)C[C@H](C)[C@@H](OC)CN(C)C2=O the results were IDE exosite inh -0.77.
Screening CCS(=O)(=O)N1CCCCN2[C@H](CO)[C@H](c3ccc(C#Cc4ccccc4OC)cc3)[C@H]2C1 returned IDE exosite inh -9.2*.
For C/C=C/c1ccc([C@H]2[C@@H](CO)N(C(=O)NC(C)C)[C@H]2CNC(C)=O)cc1 the results were IDE exosite inh 3.4.
CCC(=O)N1C[C@@H](O)COC[C@@H]2O[C@H](CC(=O)NC)CC[C@H]21 was read as IDE exosite inh 0.27.
`O=C(Cc1ccccn1)N1CC(=O)N2[C@H](CO)[C@H](c3ccc(C#CC4CCCCC4)cc3)[C@@H]2C1` gave IDE exosite inh -0.63.
O=C(Nc1ccccc1)N1CCCCN2[C@H](CO)[C@H](c3ccc(-c4ccccc4)cc3)[C@@H]2C1 was read as IDE exosite inh 0.35.
`CCCC(=O)Nc1ccc2c(c1)C(=O)N(C)C[C@H](OC)[C@H](C)CN(C(=O)c1ccccn1)[C@@H](C)CO2` gave IDE exosite inh 2.2.
O=C(C1CCC1)N1CC(=O)N2[C@H](CO)[C@H](c3ccc(-c4cccnc4)cc3)[C@@H]2C1 was read as IDE exosite inh 1.4.
For CCC(=O)N1CC(=O)N2[C@H](C1)[C@H](c1ccc(C#CCc3ccccc3)cc1)[C@@H]2CO the results were IDE exosite inh 0.49.
Screening COc1ccccc1-c1ccc([C@@H]2[C@@H](C#N)N(C(=O)c3cccc(F)c3)[C@@H]2CO)cc1 returned IDE exosite inh -13*.
For COCC(=O)N1[C@@H](C#N)[C@H](c2ccc(C#Cc3ccccc3F)cc2)[C@@H]1CO the results were IDE exosite inh -4.3*.
Screening CN1CCCCN2[C@H](CO)[C@H](c3ccc(/C=C/c4ccccc4)cc3)[C@H]2C1 returned IDE exosite inh -3.
`CO[C@@H]1CC[C@@H]2CCN(C)C(=O)[C@@H](C)CN(C)C(=O)c3cc(C#N)ccc3OC[C@@H]1O2` gave IDE exosite inh 1.4.
`CC(=O)N1CCCCN2[C@H](CO)[C@H](c3ccc(-c4ccccc4)cc3)[C@H]2C1` gave IDE exosite inh -1.5.
For COc1cccc(S(=O)(=O)N2C[C@@H]3N[C@H](C2)C3c2ccc(-c3ccccc3C)cc2)c1 (stereo not given in full) the results were IDE exosite inh -9.9*!.
Screening OC[C@@H]1[C@H](c2ccc(-c3cccc(F)c3)cc2)[C@H]2CN(Cc3cncnc3)CCCCN12 returned IDE exosite inh -0.54.
`CC(=O)NC[C@H]1[C@@H](c2ccc(-c3cccnc3)cc2)[C@@H](CO)N1C(=O)C1CC1` gave IDE exosite inh 2.
For O=C(NC[C@H]1N[C@H](CO)[C@@H]1c1ccccc1)C1CCC1 the results were IDE exosite inh 0.4.
Screening CN(C)C(=O)c1cccc(-c2ccc(C3[C@H]4CNC[C@@H]3N4CC3CCCCC3)cc2)c1 (stereo not given in full) returned IDE exosite inh 4.
`C[C@@H]1CCCCO[C@@H](CN(C)S(=O)(=O)c2cn(C)cn2)[C@H](C)CN([C@H](C)CO)C(=O)c2cc(NC(=O)Nc3cccc4ccccc34)ccc2O1` gave IDE exosite inh -0.11.
For O=C(C[C@H]1CC[C@H]2NC[C@H](O)COC[C@@H]2O1)Nc1ccc(-c2ccccc2)cc1 the results were IDE exosite inh -2.
Screening COCC(=O)N1[C@H](C#N)[C@H](c2ccc(C3=CCCC3)cc2)[C@@H]1CO returned IDE exosite inh 1.3.
For COc1ccccc1-c1ccc(C2[C@H]3CNC[C@@H]2N3C(=O)Nc2ccccc2Cl)cc1 (stereo not given in full) the results were IDE exosite inh -3.2*.
For CC(=O)N1CCCCN2[C@H](CO)[C@H](c3ccc(-c4cccc(C)c4)cc3)[C@H]2C1 the results were IDE exosite inh -12*.
O=C(C1CCC1)N1CC(=O)N2[C@@H](CO)[C@@H](c3ccc(C#CCc4ccccc4)cc3)[C@@H]2C1 was read as IDE exosite inh -3.3*.
COCCNC(=O)C[C@H]1CC[C@H]2[C@@H](COC[C@@H](O)CN2S(=O)(=O)c2ccccc2F)O1 was read as IDE exosite inh -0.22.
